Screening data deposited in PubChem BioAssay by several laboratories.
Sampled rows, rich in hits. Any-hit rate of the full collection: about 3%.
MITF act: MITF TRPM1 promoter activation in melanoma cells; SK-MEL-5 TRPM1-promoter luciferase, 24 h; % of positive control, neutral wells = 0; activation, % at 12.5 µM; actives 0.75% (n = 300,000); AID 588334;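 active means mean activation of at least 80% with every replicate also reaching 80%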;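 further: 0% = neutral control wells and 100% = parthenolide positive control wells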
TWEAK-Fn14 inh: TWEAK-Fn14 signaling inhibition | TWEAK-stimulated Fn14 reporter cells, luciferase luminescence, 8 h | inhibition, % at 10 µM | actives 2% (n = 360,000); in the data active means inhibition above about 50%
LMP1 NFkB inh: inhibitors of Epstein-Barr LMP1-induced NF-kappaB reporter; actives 0.69% (n = 350,000); AID 504558; inhibition, % at 12.5 µM; LMP1-induced NF-kappaB luciferase reporter cells, luminescence; in the data active means inhibition above about 41%;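 further: 0% = neutral control wells and 100% = reference inhibitor control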
TROY NFkB inh: inhibitors of TROY-dependent NF-kB signaling. Q293 LMP1-TROYcd NF-kB luciferase reporter, 4 h. inhibition, % at 10 µM. AID 1347056. actives 0.98% (n = 360,000);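 active means compounds whose plate-normalised and pattern-corrected inhibition of the luciferase reporter signal at the single screening dose is 50% or more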
LGR2 antag: Drosophila LGR2 receptor signaling inhibition; HEK293 LGR2, CRE-luciferase, bursicon-stimulated, 4 h; inhibition, % at 9.99 µM; actives 0.35% (n = 380,000);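 active means drop in luminescence signal, shown as inhibition above about 50% in the replicate tests, limit read from the data, passing the limit was not always enough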;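 further: agonist challenge used bursicon conditioned medium at about half maximal strength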
TRPM1 prom inh: MITF TRPM1 promoter inhibition in SK-MEL-5 cells | inhibition, % at 12.5 µM | SK-MEL-5 TRPM1 promoter luciferase, 24 h | actives 0.83% (n = 330,000);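 active means mean inhibition across replicates of 60% or more, whatever share of single replicates reaches that level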
An asterisk follows results filed as active; ? = inconclusive; . = no result shown.

SMILES | MITF act | TWEAK-Fn14 inh | LMP1 NFkB inh | TROY NFkB inh | LGR2 antag | TRPM1 prom inh
CCc1ccc(NCc2cc3c(C)nn(-c4ccccc4)c3[nH]c2=O)cc1 | -11 | 20 | -15 | 20 | -20 | 11
O=C1c2cccc3c([N+](=O)[O-])ccc(c23)C(=O)N1c1ccccn1 | . | -111 | 55* | 30 | . | 34
CN(C)c1cc[n+](CC(=O)c2ccc(-c3ccccc3)cc2)cc1 | -69 | 40 | -15 | 26 | 4 | 70*
Cc1cccc(N=Cc2ccccc2O)c1C | . | 38 | 3 | -7 | -13 | .
CCn1cc(C(=O)NCc2ccncc2)c(=O)c2cc(F)c(N3CCN(C(=O)c4ccco4)CC3)cc21 | . | 10 | . | -3 | . | .
CCOC(=O)C(CC)(CC)C(=O)/C=C/c1cccc(Br)c1 | -29 | 59* | -27 | 2 | . | 30
O=c1oc2ccccc2cc1-c1ccc(O)cc1 | 37 | -70 | -16 | -98 | . | -37
Cc1ccc2nc(-c3ccccn3)oc2c1 | . | 53* | 18 | -13 | . | -2
CCOC(=O)N1CCC(NC(=O)C2CCCN(Cc3nc(-c4cccc(C)c4)oc3C)C2)CC1 (stereo not given) | -72 | 15 | 19 | 29 | -6 | 72*
COC(=O)c1ccc(COc2ccccc2/C=C(\C#N)C(=O)Nc2ccc(C)cc2C)cc1 | 14 | -44 | 0 | -6 | 5 | -19
O=c1c2ccccc2nc(/C=C/c2cc(Br)ccc2O)n1CCCO | -8 | 69* | -13 | 12 | 26 | 13
COc1cc(-c2cnc3c(NC=O)cc(-c4ccccc4Cl)cn23)cc(OC)c1OC | . | 59* | . | 44 | -10 | .
CCSc1ccccc1C(=O)N1CCCC1 | 5 | 1 | -2 | 12 | . | -6
CCOC(=O)c1ccc(N2N=C(C)/C(=C/C=C/c3ccco3)C2=O)cc1 | -4 | 18 | -10 | 5 | . | 6
COc1cccc(CC(=O)NNC(=O)c2ccc3c(c2)OCO3)c1 | 2 | 4 | 45* | 6 | 3 | -2
CCOC(=O)C1CCN(S(=O)(=O)Cc2ccccc2)C1=O (stereo not given) | 1 | 0 | 43* | 22 | 9 | -1
CC(C)NC(=O)N[C@H]1CC[C@H](CC(=O)NCc2ccc(Oc3ccccc3)cc2)O[C@H]1CO | . | . | . | . | -5 | .
CCCNC(=O)N1CC2(C1)[C@H](c1ccccc1)[C@H](CO)N2CC1CC1 | . | . | . | . | -8 | .
Cc1cccnc1NC(N)=S | 0 | -5 | 2 | -13 | 5 | 0
C[C@@H]1CN([C@H](C)CO)C(=O)c2ccccc2-c2ccccc2CO[C@@H]1CN(C)S(=O)(=O)c1ccc([N+](=O)[O-])cc1 | . | . | . | . | 5 | .
CCCc1c(C)c2cccc(C)c2[nH]c1=O | 12 | -8 | -1 | -4 | . | -9
CCC(c1ccc(O)cc1)C(CC)c1ccc(O)cc1 (stereo not given) | -8 | 4 | -6 | 52* | 7 | 12
Clc1ccc(-c2nc3ccccn3c2CN2CCCCC2)cc1 | 3 | 83* | -4 | 55* | -3 | -1
COc1ccc(C2NC(=S)NC3=C2CCCC3=C2SCCS2)cc1 (stereo not given) | -84 | -115 | -23 | 4 | -5 | 84*
c1ccc(C(Cc2nc(-c3ccccn3)no2)c2ccccc2)cc1 | 40 | 25 | -7 | 8 | . | -41
SMILES | MITF act | TWEAK-Fn14 inh | LMP1 NFkB inh | TROY NFkB inh | LGR2 antag | TRPM1 prom inh
COc1ccc2c3c([nH]c2c1)[C@H](CO)N(Cc1cccc(Cl)c1)CC31CCN(C)CC1 | . | . | . | . | -6 | .
CC(=O)Nc1ccc(SCC(=O)c2cc(C)n(Cc3cccs3)c2C)cc1 | -2 | 93* | 23 | 38 | . | 5
CCC[C@@H](CN[C@@H](CNC)[C@H](C)CC)NCC1CCC(C(C)(C)C)CC1 (stereo not given in full) | -99 | -47 | -18 | 1 | 8 | 100*
C=CCSc1nc2ccccc2n1C(=O)/C=C/c1cc(OC)c(OC)c(OC)c1 | -86 | 57* | 81* | 36 | 96* | 87*
Nc1cc2nsnc2cc1Br | -69 | -4 | 2 | -5 | . | 70*
COc1ccccc1-c1oc2ccccc2c1-c1ccc2cc[nH]c2c1 | 1 | 8 | -16 | -5 | -2 | -6
Cc1ccc(S(=O)(=O)/N=C2/C=C(Sc3ncn[nH]3)C(=O)c3ccccc32)cc1 | -91 | 95* | 64* | 38 | . | 91*
O=C(Oc1c(-c2ccccc2)c(=O)n2c3c(cccc13)CC2)c1ccco1 | . | 4 | -5 | 11 | 37 | 12
O=C(CCCN1C(=O)/C(=C/c2ccco2)SC1=S)Nc1ccccc1C(=O)O | 14 | 3 | -7 | 9 | -5 | -10
COc1ccc(NC(=O)Nc2ccc3c(c2)CC(=O)N([C@H](C)CO)C[C@@H](C)[C@H](CN(C)S(=O)(=O)c2cccs2)O3)cc1 | . | . | . | . | 20 | .
O=c1c2ccccc2oc2ccc(Oc3ccccc3)cc12 | ? | 5 | -58 | -54 | -41 | -107
Cc1nn(C)cc1NC(=O)C[C@@H]1CC[C@@H]2[C@@H](COc3ccc(NC(=O)NC(C)C)cc3C(=O)N2C)O1 | . | . | . | . | 16 | .
COc1ccccc1CCNC(=O)C1CCN(c2nnc(C)c3c(C)n(-c4ccc(C)cc4)nc23)CC1 | -78 | -21 | -9 | -3 | -4 | 77*
Cc1c(/C(O)=C2/C(=O)C(=O)N(CCN3CCOCC3)C2c2cccnc2)cnn1-c1ccccc1 (stereo not given) | 11 | -4 | -4 | 8 | . | -5
Cc1noc(C)c1S(=O)(=O)Nc1ccc2c(c1)C(=O)N([C@@H](C)CO)C[C@@H](C)[C@@H](CN(C)C(=O)Nc1ccc(C(F)(F)F)cc1)O2 | . | . | . | . | 22 | .
Cc1nn2cc(-c3ccccc3)nc2s1 | 53 | 57* | -1 | 9 | -6 | -46
CO[C@H]1CN(C)C(=O)c2cc(NC(=O)c3cccc(F)c3)ccc2OC[C@H](C)NC[C@H]1C | . | . | . | . | -6 | .
C=CCn1c(C)cc(C(=O)CN2C(=O)c3ccccc3S2(=O)=O)c1C | -94 | 104* | 87* | 88* | . | 94*
O=C(/C=C/c1ccc(Cl)c([N+](=O)[O-])c1)Nc1ccc(NC(=O)c2ccco2)cc1 | -5 | -18 | -1 | -7 | -27 | 3
COc1ccccc1N1CCN(c2ccc([N+](=O)[O-])cc2Cl)CC1 | -4 | 10 | 5 | -4 | 3 | 5
CCCCCc1ccc(-c2ccc(/C=C/C(N)=O)cc2)nc1 | 8 | 16 | -1 | -7 | -23 | -4
CNC(=S)N1N=C(c2cccs2)CC1c1ccc(F)cc1 (stereo not given) | -3 | 13 | 50* | 8 | 0 | 6
c1ccc(-c2cn3nc(-c4ccccc4)sc3n2)cc1 | 0 | 86* | 9 | 61* | . | 7
COc1ccc2c3c(n(C)c2c1)[C@@H](CO)N(Cc1nccs1)CC31CN(C(C)=O)C1 | . | . | . | . | -11 | .
